Screening results from PubChem BioAssay.
This is a sample that favours compounds with a hit; in the whole collection about 2% have one here.
CHT block = inhibitors of human choline transporter CHT; CHT-expressing cells, membrane potential dye, choline response; hits give low values; B-score at 10 µM; hit rate 0.86% among 310,000; AID 488975, 2010;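 active means B-score over 3 SD under the library average, and starting fluorescence ratio not unusually high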;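 further: choline stimulus applied at its EC90 after an EC20 pre-addition; B-score computed on integrated fluorescence ratio after choline addition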
Target sequence (Q9GZV3 whole entry, looked up): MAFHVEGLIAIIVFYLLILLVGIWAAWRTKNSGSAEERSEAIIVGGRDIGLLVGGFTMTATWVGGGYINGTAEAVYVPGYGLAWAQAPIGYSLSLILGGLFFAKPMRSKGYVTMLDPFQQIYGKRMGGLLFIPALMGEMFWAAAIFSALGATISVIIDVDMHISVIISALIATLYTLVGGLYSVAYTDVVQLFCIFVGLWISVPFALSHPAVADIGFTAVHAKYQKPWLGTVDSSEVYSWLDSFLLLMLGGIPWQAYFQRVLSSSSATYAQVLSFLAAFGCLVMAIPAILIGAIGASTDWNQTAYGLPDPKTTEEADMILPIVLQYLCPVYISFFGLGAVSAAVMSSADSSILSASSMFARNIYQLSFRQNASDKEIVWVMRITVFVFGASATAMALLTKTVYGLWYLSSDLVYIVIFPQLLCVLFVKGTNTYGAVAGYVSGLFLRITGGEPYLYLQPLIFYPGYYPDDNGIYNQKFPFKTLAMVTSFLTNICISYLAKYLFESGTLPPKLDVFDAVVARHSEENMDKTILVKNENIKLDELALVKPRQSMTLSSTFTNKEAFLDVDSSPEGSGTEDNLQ
TAG inh = inhibitors of triacylglycerol accumulation, primary screen, cell-based, uHTS, fluorescence, H9c2; H9c2 cells, Nile Red lipid (TAG) fluorescence; cells loaded with 200 µM oleic acid; hit rate 0.66% among 230,000; inhibition, % at 12.5 µM;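 active means pattern-corrected inhibition of lipid staining of at least 50% with the nuclear-stain viability signal not falling by more than 50%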
Kir21 block = inhibitors of mouse Kir2.1 inward-rectifier potassium channel; Inward rectifier potassium channel 2 (Mus musculus), P35561; HEK293-Kir2.1, FluxOR thallium flux fluorescence; hits give low values; B-score at 10 µM; hit rate 0.85% among 310,000;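 active means fluorescence ratio B-score at or below minus 3 SD of library scores, with starting-brightness B-score within 2 SD, cut at about -4.2 in these data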;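 further: channel flux triggered by added potassium and thallium sulfate stimulus; B-score of peak minus minimum fluorescence over baseline after thallium stimulus; more negative B-score means stronger Kir2.1 block with less thallium influx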
CHT PAM = CHT positive allosteric modulators, primary screen, cell-based, membrane potential dye, choline EC20 | AID 488977, 2010 | CHT-expressing cells; hits give high values; LV-AA mutant CHT in HEK293 cells | B-score at 10 µM | hit rate 0.49% among 310,000 | High affinity choline transporter 1 (Homo sapiens), Q9GZV3;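 active means initial fluorescence not abnormally high and integrated response B-score, plate-corrected, over 3 SD above library mean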
CHT activ conf = CHT activators, confirmation, cell-based, membrane potential dye, duplicate; shares compounds with CHT PAM; CHT-expressing cells, membrane potential dye fluorescence (FDSS); % of choline EC20–EC90 response window; HEK293 expressing CHT LV-AA mutant; choline added at its EC20; activation, % at 10 µM; hit rate 91% among 2,500;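 active means primary screen active, with duplicate mean activation above negative control mean plus 3 SD, cut at about 11% in these data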
HEK293 MP dye = membrane potential response in parental HEK293 cells, counter-screen for CHT activator project, cell-based, membrane potential dye; hit rate 62% among 2,500; membrane potential dye fluorescence (FDSS); measured after EC20 choline addition; ratio readout change at 10 µM, hits read low; AID 623908, 2012; shares compounds with CHT PAM;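 active means duplicate-averaged ratio beyond 3 SD from buffer wells, up or down, though filed actives are nearly all decreases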
Large screens that a line does not name were inactive (follow-up assays come after a bar, where shown).

O=C(O)c1ccc(-c2nc(-c3ccccc3)c(-c3cccs3)[nH]2)cc1	none
CN(C)/C=C1\C(=O)ON=C1c1ccccc1	none
CC/C(=C/c1sc2ccc(C)cc2[n+]1CCCS(=O)(=O)[O-])SC	CHT PAM 6.8 (no result: TAG inh) | CHT activ conf 48 | HEK293 MP dye inactive
CC(=C\c1ccccc1)/C=C1/SC(=S)N(CCC(=O)O)C1=O	none (no result: TAG inh)
CSc1nc(N(C)CCO)c2sc3nc(-c4ccco4)c4c(c3c2n1)CCC4	none (no result: TAG inh)
CCc1c(C)c(C#N)c2nc3ccccc3n2c1NCc1ccco1	none | CHT activ conf 11 | HEK293 MP dye inactive
c1cc2c3c(cccc3c1)C(N1CCCCCC1)=N2	none | CHT activ conf 50 | HEK293 MP dye -57
CCOC(=O)N1CCC(n2c(SCC(=O)NCCc3ccc(S(N)(=O)=O)cc3)nc3ccccc3c2=O)CC1	CHT PAM 15 | CHT activ conf 35 | HEK293 MP dye -21
CC1CCN(CC(=O)Nc2ccc(S(=O)(=O)NC3CC3)cc2)CC1	none
CN1CCN(CC/C=C2/c3ccccc3Sc3ccc(S(=O)(=O)N(C)C)cc32)CC1	none
COc1ccccc1NS(=O)(=O)c1cccc(C(=O)NCC(c2ccco2)N2CCCC2)c1 (configuration not stated)	none (no result: CHT block, Kir21 block, CHT PAM)
O=C(NCc1ccccc1)C1COc2ccccc2O1 (configuration not stated)	none
CSc1ccc(-c2sc(Nc3ccccc3)n[n+]2-c2ccccc2)cc1	CHT PAM 8.2 | CHT activ conf 15 | HEK293 MP dye inactive
CC(C)N(Cc1ccccc1)C(=O)c1ccc2nsnc2c1	none
Cc1nc(SCC(=O)N2CCN(C(=O)c3cccs3)CC2)c2c(C)c(C)sc2n1	none (no result: CHT block, Kir21 block, CHT PAM)
CCC(C)Nc1nc(CN2CCOCC2)nc2sc3c(c12)CCC3 (configuration not stated)	CHT PAM 8.4 | CHT activ conf 14 | HEK293 MP dye inactive
CC(=O)c1cccc(NC(=O)c2cc3ccccn3n2)c1	none | CHT activ conf 35 | HEK293 MP dye -27
CCc1cc(=O)oc2cc(C)cc(OCC(=O)NCCCN3CCOCC3)c12	none (no result: TAG inh)
Cc1oc(-c2ccc(Cl)cc2)nc1CN1CCC(C(=O)NCCCN2CCCC2=O)CC1	none
CCCCCCCCCCCCCCCC[N+](C)(C)CCN(Cc1ccc(OC)cc1)c1ncccn1	none (no result: Kir21 block) | CHT activ conf 18 | HEK293 MP dye -60
CCN(CC)CCCNc1ncnc2ccccc12	CHT PAM 7.8 | CHT activ conf 61 | HEK293 MP dye -66
COc1ccc(-c2csc3nc(C)nc(N4CCC(C)CC4)c23)cc1OC	none | CHT activ conf 47 | HEK293 MP dye inactive
Cc1ccc(C2(c3noc(CN(C)Cc4cnn(C)c4)n3)CCCC2)cc1	none
O=C(CSc1c2c(nc3cc(Cl)ccc13)CCCC2)NCCN1CCOCC1	none (no result: TAG inh)
CCCNC(=S)N1CCC(C(=O)c2ccc(OC)cc2)CC1	CHT PAM 6.7 | CHT activ conf inactive | HEK293 MP dye inactive
O=C(CCN1C(=O)c2ccccc2S1(=O)=O)Nc1ccc(C(=O)O)cc1	none
CCNC(=O)C1(C)CCCN(C(=O)c2csc3ccccc23)C1 (configuration not stated)	none (no result: CHT block, Kir21 block, CHT PAM)
Cc1ccnc2nc(C(=O)Nc3nccs3)nn12	none | CHT activ conf 40 | HEK293 MP dye inactive
CC1(C(=O)O)CCCN(C(=O)c2cc3ccccc3s2)C1 (configuration not stated)	none (no result: CHT block, Kir21 block, CHT PAM)
COc1cc(/C=C2\CCn3c2nc2cc(C(=O)O)ccc2c3=O)ccc1OC(F)F	none (no result: TAG inh) | CHT activ conf 26 | HEK293 MP dye -32
Cc1cccc(Oc2nc(CN3CCOCC3)nc3sc4c(c23)CCCC4)c1	none (no result: TAG inh) | CHT activ conf 35 | HEK293 MP dye inactive
O=[N+]([O-])c1ccc(N2CCN(Cc3ccccc3)CC2)c2c1no[n+]2[O-]	none (no result: CHT block, Kir21 block, CHT PAM)
Clc1nc(CN2CCOCC2)nc2sc3c(c12)CCC3	none
Cc1ccc(C#CC[N+]2(CC#Cc3ccc(C)cc3)CCCCC2)cc1	Kir21 block -6.8, CHT PAM 8.7 | CHT activ conf 18 | HEK293 MP dye inactive
